Rows were chosen to be rich in hits. Some 1.5% of all compounds tested hit in one or more screens of this group.
Mac1 fbg enh – increases human CD11b/CD18 adhesion to fibrinogen | P05107+P11215 | K562 CD11b/CD18 adhesion to fibrinogen, ATPlite luminescence | activation, % at 10 µM | 93,000 compounds, 0.07% hits | AID 1499;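 active means 10 µM primary screen giving 50% or more activity, confirmed by 40% or more on retest at that dose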
Target sequence (P05107 whole entry, looked up, other chains not shown): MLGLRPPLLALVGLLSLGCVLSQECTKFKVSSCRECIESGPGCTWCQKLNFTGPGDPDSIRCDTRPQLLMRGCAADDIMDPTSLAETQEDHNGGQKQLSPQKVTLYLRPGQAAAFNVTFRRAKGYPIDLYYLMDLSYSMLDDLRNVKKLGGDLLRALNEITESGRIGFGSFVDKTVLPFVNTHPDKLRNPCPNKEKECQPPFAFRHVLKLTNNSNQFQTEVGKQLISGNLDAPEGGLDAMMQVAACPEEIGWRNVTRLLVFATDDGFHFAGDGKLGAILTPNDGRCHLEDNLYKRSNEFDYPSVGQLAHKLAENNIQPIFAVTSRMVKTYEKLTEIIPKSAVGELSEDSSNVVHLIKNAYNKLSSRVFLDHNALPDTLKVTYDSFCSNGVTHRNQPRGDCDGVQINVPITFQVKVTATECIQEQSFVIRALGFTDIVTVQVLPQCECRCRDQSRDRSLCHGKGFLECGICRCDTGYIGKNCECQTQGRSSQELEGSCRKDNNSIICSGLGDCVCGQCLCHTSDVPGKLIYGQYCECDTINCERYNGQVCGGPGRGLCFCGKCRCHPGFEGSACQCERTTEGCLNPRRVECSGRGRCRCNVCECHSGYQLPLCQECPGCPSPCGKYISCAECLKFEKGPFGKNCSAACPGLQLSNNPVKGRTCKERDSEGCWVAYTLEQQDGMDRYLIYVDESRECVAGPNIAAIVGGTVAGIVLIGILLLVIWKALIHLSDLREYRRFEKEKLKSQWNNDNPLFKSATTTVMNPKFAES
Phagocyt inh – inhibitors of macrophage phagocytosis; J774A.1 macrophage IgG-bead phagocytosis, imaging; inhibition, % at 5 µM; 110,000 compounds, 0.07% hits; AID 1029;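 active means inhibition above the mean of the plate negative controls plus 5 SD, cut at about 13% in these data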;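 further: phagocytic index as fraction of beads internalized from green versus red external bead signal; plate controls were DMSO negative control for no effect and cytochalasin-D positive control for full effect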
FAK inh – blocks human focal adhesion kinase activity; 97,000 compounds, 0.84% hits; inhibition, %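 (tested at 7 µM)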; AID 727; biochemical FAK kinase activity assay; Q05397;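 further: 0% = DMSO and 100% = reference compound high control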
MRP reversal – compounds reversing MRP-mediated drug resistance. H69AR cells + 2 uM doxorubicin, CellTiter-Glo, 72 h. differential viability (reversal), % at 10 µM. 85,000 compounds, 0.04% hits. AID 602;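 active means viability drop by adding the cancer drug above about 55%, with treated viability meeting a 40% cutoff, limit read from the data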;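 further: viability without doxorubicin minus viability with 2 µM doxorubicin for each compound; larger differential means the compound sensitizes cells more to doxorubicin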
Mac1 fbg inh – inhibitors of human CD11b/CD18 binding to fibrinogen; K562 CD11b/CD18 adhesion to fibrinogen, ATPlite luminescence; Mn2+ added to activate the integrin; 93,000 compounds, 0.54% hits; inhibition, % at 10 µM;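 active means primary inhibition of 50% or more at 10 µM, then 40% or more on retest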
MRP-1 activ – MRP-1 activation; H69AR cells + doxorubicin, viability rescue, CellTiter-Glo; viability increase, % at 10 µM; 140,000 compounds, 0.61% hits; AID 799;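 active means viability gain under doxorubicin at or above a set limit, the compound median plus 3 SD, cut at about 4.7% in these data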;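 further: MRP-1 overexpressing cells given doxorubicin 25 µM after compound pretreatment; 18-22 h compound pretreatment then 72 h with doxorubicin before readout; 0% = doxorubicin-only wells and 100% = vehicle-treated cells without doxorubicin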
FAK inh confirm – FAK (human) inhibition confirmed; FAK kinase biochemical inhibition assay; 750 compounds, 28% hits; shares compounds with FAK inh; AID 794; inhibition, % at 7 µM
Starred values were filed as active, the others as inactive; / = not tested or not shown. Unless noted, no stated cut-off is given here; in the data, active means inhibition above about 19%; inactive means the rest.

SMILES	Mac1 fbg enh	Phagocyt inh	FAK inh	MRP reversal	Mac1 fbg inh	MRP-1 activ	FAK inh confirm
CCCCCn1ccc(=N)cc1	-3	-1	-2	14	31	0	/
COc1ccc(-n2c(NC(=O)c3ccco3)c(C#N)c3nc4ccccc4nc32)cc1	12	-2	21*	/	7	-4	-4
c1ccc2c(c1)CCN2CCN1CCc2ccccc21	4	2	/	14	-23	-1	/
CC(C(=O)O)N1C(=O)/C(=C/C=C/c2ccco2)SC1=S (centres undefined)	/	/	100*	/	/	0	23*
COc1ccccc1C(=O)NCCc1nc2ccccc2[nH]1	1	-4	-2	-3	-4	1	/
CN(C)CCN1CCc2ccccc21	6	-2	32*	9	14	1	45*
Nc1ncnc2oc(-c3ccco3)c(-c3ccco3)c12	-1	1	54*	2	3	-2	32*
Cc1ccc(-n2nc3ccc(NC(=O)c4ccc5c(c4)OCO5)cc3n2)cc1	139*	3	25*	-2	-5	-2	15
N#Cc1c(NC(=O)CSc2ncnc3sccc23)oc(-c2ccco2)c1-c1ccco1	48	0	22*	-24	30	-1	1
C[N+]1(C)CCC(=C2c3ccccc3CC(=O)c3sccc32)CC1	0	-1	27*	4	8	-3	-1
O=C(N/N=C/c1ccc2ccccc2c1)c1ccc(COc2ccc3c(c2)CCC3)o1	/	/	33*	/	/	-1	24*
COc1ccc2c(c1[N+](=O)[O-])CCC/C2=N/OC(=O)c1cccc2ccccc12	-1	-3	3	-12	3	0	/
Cc1nc(N2CCN(C(=O)c3ccco3)CC2)c2c3c(sc2n1)CCC3	-2	0	/	-6	11	-1	/
Cc1nc2ccccn2c1C(=O)NN=C1C2CC3CC(C2)CC1C3	/	-6	/	/	/	0	/
COc1ccc(-c2oc3ncn(CCN4CCOCC4)c(=N)c3c2-c2ccc(OC)cc2)cc1	1	-1	20*	-12	0	-7	1
O=C1c2cccnc2C(=O)N1Cc1ccccc1	/	/	/	0	/	-3	/
Cc1ccccc1-c1ccc(Nc2ccc(N3CCOCC3)cc2)nn1	75	0	31*	1	46	-5	33*
COc1ccc2oc(=O)c(-c3nnc(NCc4ccco4)s3)cc2c1	73	0	21*	0	-6	-7	5
CCC1=NNc2cccc3c(OC)ccc1c23	65	1	82*	19	-14	-2	26*
COc1cccc(C=Nc2cc(C)cc(C)c2)c1O	/	-1	/	/	/	-2	/
O=C1c2ccccc2C(Nc2cccc(C(F)(F)F)c2)N1Cc1ccco1 (centres undefined)	-3	0	20*	-11	40	-2	7
CCOC(=O)C1CCN(C(=O)Nc2ccc3nc(-c4ccco4)c(-c4ccco4)nc3c2)CC1	24	0	93*	-11	3	-2	5
CCc1cc(=O)oc2cc(C)c(CN3CCCC3)c(O)c12	1	2	29*	17	-10	1	2
COc1ccc2c(c1)CCc1c(C(=O)Nc3ccn(Cc4ccc(C)cc4)n3)noc1-2	-1	-4	26*	-17	3	-7	-1
O=Cc1ccc2noc(-c3ccc(F)cc3)c2c1	-4	-1	34*	-36	12	-2	33*
SMILES	Mac1 fbg enh	Phagocyt inh	FAK inh	MRP reversal	Mac1 fbg inh	MRP-1 activ	FAK inh confirm
CSc1nc(NCC(C)C)c2c3c(sc2n1)CN(C)CC3	-1	3	5	/	-18	-2	/
c1ccc2c3c([nH]c2c1)-c1[nH]ncc1CC3	0	1	42*	-5	-8	-2	20*
CC(C)(C)n1nc(-c2ccc(F)cc2)c2c(N)ncnc21	2	0	32*	/	-16	-3	8
CN(Cc1ccccc1)c1nc(N)c([N+](=O)[O-])c(NCc2ccccc2)n1	3	-6	/	/	29	3	/
COc1ccc2c(c1)CCc1sc(NC(=O)c3ccco3)nc1-2	5	0	2	-8	-2	0	/
CC(C)(C)C(=O)Nc1nc2c(s1)COc1ccccc1-2	3	0	45*	2	0	-2	30*
Cc1ccc2c(n1)sc1c(-c3ccc(Br)cc3)c(C#N)c(N)nc12	/	/	29*	/	/	0	14
NS(=O)(=O)c1ccc(NC(=O)C2CCCO2)cc1 (centres undefined)	-4	-2	-1	-27	-3	-1	/
O=c1c(/C=N/O)c(Nc2ccccc2)nc2ccccn12	-1	-2	50*	-5	-8	-2	31*
CN1/C(=N\O)c2cccc3cccc1c23	-3	0	21*	17	-1	-1	8
Cc1n[nH]c(C)c1-c1nc2ccccc2[nH]1	/	/	24*	-16	/	-1	6
COc1ccc2cc3cc(C(=O)Nc4ccc5c(c4)OCCO5)oc3nc2c1	52	3	43*	-1	-1	-3	13
CSc1nc(C)c(Cl)c(C)c1C#N	-4	-3	/	8	-3	-3	/
O=C(Cc1cccs1)Nc1ccc(S(=O)(=O)N2CCCCC2)cc1	1	3	23*	1	8	-1	9
CCCCCCc1nc2ccccc2c(=O)n1NC(=O)c1c(O)c2cccc3c2n(c1=O)CCC3	3	-1	1	-3	5	0	/
O=C(c1ccco1)[C@@H]1[C@@H]2C(=O)N(c3ccc(F)cc3)C(=O)[C@@H]2C2c3ccccc3C=CN21 (some centres undefined)	-4	0	35*	9	10	-2	7
CCOC(=O)c1cc(-c2ccccc2)sc1NC(=O)CC	8	-18	/	/	-6	-1	/
Cc1nnc2n(c1=O)N=C(c1ccc(Cl)cc1)CS2	/	-5	/	/	/	0	/
Cc1nn(Cc2c(F)c(F)c(F)c(F)c2F)c(C)c1NC(=O)c1ccc(COc2ccc(Cl)cc2Cl)o1	/	3	/	/	/	-4	/
CC(=O)[C@H]1[C@@H]2C(=O)N(c3cccc(Cl)c3)C(=O)[C@@H]2[C@H]2c3ccccc3C=CN21	3	0	23*	24	16	-1	6
Cc1cc(NC(=O)c2ccc(Cn3nc(C)c(Br)c3C)o2)no1	0	0	3	11	-16	-1	/
O=C(NCc1ccco1)c1ccccc1NS(=O)(=O)c1cccs1	3	/	5	8	-12	-1	/

Screening results (PubChem)
